Compound activity (PubChem BioAssay)
Menin MLL FP FL: displaces fluorescein MLL peptide from human menin | Fluorescence polarization, fluorescein-MLL peptide displacement from menin | 290,000 tested, under 10 active | FP activity change, % at 61.4 µM; active means well fitted curve in the direction sought with a large enough effect in the polarisation, not every such curve was filed as active; inconclusive means small, poorly fitted or top-dose-only effect, or effect the other way, or a change in a side signal; inactive means no such curve, though single readings can be large or run the other way; the % refers to the polarisation; further: % of control where 0% means no effect
TexasRed fluor: counter-screen for TRb-SRC2 inhibitors: fluorescence interference. AID 1479. Potency, µM (top dose mostly 106 µM), inactives show at the top dose fluorescence change, negative = quenching. TRb/SRC2 Texas Red total fluorescence interference. 280,000 compounds, 0.29% hits; active means well fitted curve in either direction with a large enough effect; inconclusive means small, poorly fitted or top-dose-only effect; further: potency means the concentration at half of the fitted maximal effect; on the % scale 0 is the no-effect control and ±100 the full control effect
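Human TRb ligand-binding domain at 0.6 uM with 20 nM Texas Red SRC2 peptide in Tris buffer containing 1 uM T3 and 5% DMSO, incubated with compound 5 h at ambient temperature. Total fluorescence (555/632 nm) calculated as parallel + 2 × perpendicular.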
TRb-SRC2 inh: TRbeta-SRC2 interaction inhibition | P10828 | TRbeta-SRC2 peptide binding, fluorescence polarization; receptor liganded with 1 µM T3 | Potency, µM (doses to about 106 µM), without a hit: at the top dose activity change, negative = inhibition, actives largely listed as inhibitors | 280,000 compounds, 0.065% hits; active means well fitted inhibition curve with a large enough effect; inconclusive means small, poorly fitted or top-dose-only effect, or effect the other way;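 further: potency means the concentration at half of the fitted maximal effect; plate controls were bound peptide for no effect and peptide without receptor for full effect; nearly all actives have a fitted effect of over 50% in size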
Target sequence (P10828 whole entry, looked up): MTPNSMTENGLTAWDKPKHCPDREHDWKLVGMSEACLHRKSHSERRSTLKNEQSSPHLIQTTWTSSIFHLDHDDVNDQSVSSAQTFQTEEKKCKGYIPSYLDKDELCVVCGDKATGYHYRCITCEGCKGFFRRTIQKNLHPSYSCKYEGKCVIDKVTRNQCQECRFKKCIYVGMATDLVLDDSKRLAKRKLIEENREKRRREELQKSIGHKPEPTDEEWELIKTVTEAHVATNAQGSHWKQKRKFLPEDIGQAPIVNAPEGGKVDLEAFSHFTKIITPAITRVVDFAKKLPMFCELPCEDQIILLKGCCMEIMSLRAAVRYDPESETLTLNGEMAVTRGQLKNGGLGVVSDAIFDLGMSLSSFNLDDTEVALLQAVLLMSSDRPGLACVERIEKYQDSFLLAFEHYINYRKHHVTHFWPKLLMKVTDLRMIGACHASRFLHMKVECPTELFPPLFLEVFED
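Polarization signal, normalized between peptide-alone and full complex controls, measured compound effects on T3-liganded human TRb LBD (0.6 uM) binding 20 nM Texas Red SRC2 peptide after 5 hr.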
GoLoco inh red: RGS12 GoLoco-Gai1 interaction inhibition; Gai1:RGS12 GoLoco peptide FP, rhodamine, 10 min; 230,000 compounds, 0.44% hits; Potency, µM (series often up to 61.6 µM), without a hit: top-dose activity, negative = inhibition, actives largely listed as inhibitors; AID 880; P63096; active means well fitted inhibition curve with a large enough effect, not every such curve was filed as active; inactive means no such curve, though single readings can be large or run the other way; further: potency means the concentration at half of the fitted maximal effect; on the % scale 0 is the no-effect control and ±100 the full control effect; nearly all actives have a fitted effect of over 30% in size
CXXC DNA block: blocks binding of human MLL CXXC domain to DNA; MLL-CXXC / FITC-HOXA9 DNA fluorescence polarization; Potency, µM (series often up to 115 µM), for inactives: top-dose activity change, negative = inhibition, usual class: inhibitors; AID 2662; 290,000 compounds, 0.037% hits; active means well fitted inhibition curve with a large enough effect in the polarisation, with a control signal flat, not every such curve was filed as active; inconclusive means small, poorly fitted or top-dose-only effect, or effect the other way, or a change in a side signal; inactive means no such curve, though single readings can be large or run the other way; the % refers to the polarisation; further: potency means the concentration at half of the fitted maximal effect
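Steps: dispense CXXC domain solution (7 uM) → pin compounds or unlabeled HOX-A9 DNA control → 5 min ambient → add FLSN-HOX-A9 solution (50 nM) → spin → 30 min ambient → fluorescence polarization. Tris pH 7.5/NaCl/DTT/BSA buffer.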
Menin MLL FP TR: menin-MLL binding inhibition, Texas Red mutant peptide. Potency, µM (highest dose often 61.6 µM), without a hit: top-dose FP activity change, negative = inhibition, most hits filed as inhibitors. Menin + Texas Red MLL mutant peptide, fluorescence polarization. 270,000 compounds, 0.23% hits; active means well fitted inhibition curve with a large enough effect in the polarisation, with a control signal flat, not every such curve was filed as active; inconclusive means small, poorly fitted or top-dose-only effect, or effect the other way, or a change in a side signal; inactive means no such curve, though single readings can be large or run the other way; the % refers to the polarisation; further: potency means the concentration at half of the fitted maximal effect; % of control where 0% means no effect
Numbers without * were called inactive; ? = inconclusive; / = no result given; ! = a repeat was not active; [ ] = another dose, or the depositor's remark. Rows were chosen to be rich in hits. Some 0.5% of all compounds tested hit in one or more screens of this group.

SMILES	Menin MLL FP FL	TexasRed fluor	TRb-SRC2 inh	GoLoco inh red	CXXC DNA block	Menin MLL FP TR
Cn1c(=Nc2ccc(N3CCOCC3)cc2)ccc2ccccc21	-1	-2%	-4%	0.32µM*	0%	-1%
Cc1cccc(C)c1NC(=O)CN(Cc1ccc(Br)cc1)S(=O)(=O)c1ccccc1	/	-4%	10%	/	/	/
CCC1OC23CCCCC2C(C#N)(C(=N)O3)C1(C#N)C#N (stereo not drawn)	?	2%	-2%	35µM*	-13%	?
COC(=O)c1cc2sc(Cl)cc2n1Cc1nc(-c2ccc(OC)cc2)oc1C	/	3%	-3%	/	/	/
O=C(N/N=C\c1cn(-c2ccccc2)nc1-c1ccccc1)c1ccc2c(c1)OCO2	8	-3%	-4%	5%	27%	25µM*
CC1=C(C(=O)Nc2ccc(C)cc2Cl)C2(CCCCC2)OC1=O	/	0.0056µM*[quencher]	-13%	/	/	/
Cc1cccc(NC(=O)/C(=C\c2cccs2)NC(=O)c2ccccc2)c1	3	0%	?	0%	16%	?
Cc1c2ccccc2nc2c(F)c(NCCO)c(F)c(F)c12	?	-14%	5%	20µM*	?	?
Cc1cc(/C=C2/C(=O)N(C)C(=S)N2C)ccc1N1CCCC1	?	2%	-1%	173%	?	-17%
C[n+]1ccccc1N1CCN(c2ccccc2Cl)CC1	0	-1%[53 µM]	6%[53 µM]	13µM*	2%	0%
CCC1=NN2C(=N)/C(=C\c3ccc(SCc4ccco4)o3)C(=O)N=C2S1	?	?	28%	182%	?	?
COc1ccccc1-c1cc(=O)c2cc(O)ccc2o1	2	-1%	-2%	3%	/	-12%[24.8 µM]
COc1cccc(CNC(=O)CN2C(=O)CCCc3ccccc32)c1OC	/	20µM*[quencher]	-9%	/	/	/
O=C1OC2(c3ccccc31)c1cc(I)c(O)c(I)c1Oc1c2cc(I)c(O)c1I	?	40µM*[fluorescent]	?	/	/	?
O=C(NCCCO)Nc1ccc2nc(-c3ccco3)c(-c3ccco3)nc2c1	?	14µM*[quencher]	18%	14%	?	?
Cc1cccc(C)c1OCC(=O)Nc1ccc(S(=O)(=O)Nc2ccccn2)cc1	4	71µM*[quencher]	-6%	-4%	-5%	-13%
CCOC(=O)c1[nH]c(C)c(CCC(=O)Nc2ccc(C(C)=O)cc2)c1C	/	0%	-4%	/	/	/
O=C(COC(=O)CCC1CCCC1)Nc1nc2c(F)c(F)c(F)cc2s1	10	-3%	-1%	/	1%	25µM*
CC(=O)[C@]1(O)CC[C@@H]2[C@H]3C[C@@H](C)C4=CC(=O)CC[C@@]4(C)C3[C@@H](O)C[C@]21C (stereo partly drawn)	/	/	/	4%[14.2 µM]	/	/
CCN(CC)c1ccc(C(=C2C=CC(=[N+](CC)CC)C=C2)c2ccccc2)cc1	-6	0%	-8%	/	/	-28%
CCc1ccc(CN(C(=O)Nc2cccc(Cl)c2)c2ccccn2)cc1	/	355µM*[quencher]	-11%	/	/	/
O=C(/C=C/Nc1ccc(F)cc1F)c1cccs1	?	-3%	-27%	27%	14%	?
COCCn1c(C)cc(O)c(C(c2ccccc2OC)N2CCCCC2)c1=O (stereo not drawn)	/	-1%	1%	/	/	/
O=C(CN1CCN(c2ccccc2)CC1)Nc1ccc2c(c1)CCC2	-3	1%	7%	-2%	1%	-9%
CCn1c(CSc2nnc(-c3ccncc3)n2CCOC)nc2cc(C(=O)O)ccc21	-15	50µM*[fluorescent]	13µM*	11µM*	-1%	?
SMILES	Menin MLL FP FL	TexasRed fluor	TRb-SRC2 inh	GoLoco inh red	CXXC DNA block	Menin MLL FP TR
CC1=NC(=O)C(N=Nc2cccc(C(=O)O)c2)N1c1ccccc1 (stereo not drawn)	3	-7%	2%	20µM*	?	18%
O=C(Nc1nnc(S(=O)(=O)N2CCCC2)s1)c1ccccc1Br	-5	0.05µM*[quencher]	-13%	/	-18%	24%
C[N+]1(CC2COC3(CCCCC3)O2)CCCC1 (stereo not drawn)	0	0%	1%	10µM*	4%	2%
Nc1nc(SCC(=O)c2cccc([N+](=O)[O-])c2)n[nH]1	0	-11%	-5%	-6%	-2%	5%
CCc1ccc(NC(=O)CC2C(=O)N(c3cccc(OC)c3)C(=O)N2C2CCCC2)cc1 (stereo not drawn)	/	-2%	-2%	/	/	/
Cc1ccc(CN(Cc2ccco2)C(=O)COc2ccc(Cl)cc2Cl)cc1	/	0.032µM*[quencher]	?	/	/	/
CCOP(=O)(OCC)c1nc(-c2cccc3ccccc23)oc1N1CCCCC1	2	0%	-5%	4%	2%	-19%
Cc1ccc2onc(CC(=O)N3CCN(c4cc(Cl)ccc4C)CC3)c2c1	/	?	-27%	/	/	/
CCc1nnc2c(Nc3cccc(F)c3)nc3ccc(C(=O)c4ccccc4)cc3n12	/	-1%	-7%	/	/	/
Cc1ccc(C(=O)c2cn(Cc3ccc(F)cc3)c3nc(C)ccc3c2=O)cc1	/	0.011µM*[quencher]	-21%[53 µM]	/	/	/
COc1cc(C2C(C#N)=C(N)Oc3c2ccc2ccccc32)ccc1OCC(=O)Nc1ccccc1C (stereo not drawn)	4	0%	-2%	9%	26%	25µM*
CCc1nn(CC(=O)NCCc2ccc(OC)cc2OC)c(=O)c2cc3c(OC)cccc3n12	/	?	0%	/	/	/
CN(C)c1ccc(NC(=O)N2CCOCC2)cc1	0	-1%	-10%	14%	6%	20µM*
Cc1ccccc1NC(NC(=O)OCCn1c([N+](=O)[O-])cnc1C)C(Cl)(Cl)Cl (stereo not drawn)	7	7.1µM*[quencher]	-26%[53 µM]	-3%	-12%	42%
CC1=CC2=C(OC1N(C)C)c1cccc3cccc(c13)C2=O (stereo not drawn)	?	21%	40µM*	18µM*	-7%	28µM*
CCC1CCCCN1CCCNC(=O)c1c(O)nc2c(C)cccn2c1=O (stereo not drawn)	-2	-30%	0%	/	-2%	-11%
CCCCNc1c(C(=O)OCC)c(C)nc2c1cnn2CC	9	-2%	3%	-9%	7%	40µM*!
Cc1ccc(C=C2C(=O)c3ccccc3C2=O)o1	8	14%	21%	103%	0%	24%
CC1COCc2cc3c(cc21)C(C)(C)C(C)C3(C)C (stereo not drawn)	/	-2%[201 µM]	5%[201 µM]	/	/	/
COc1ccc(-c2cc(OC(=O)c3cccc(Cl)c3)c3c(C)oc(C)c3c(=O)c2)cc1OC	/	4%	-12%	/	/	/
O=C(CCC(=O)N1CCSc2ccccc21)NCc1ccccc1Cl	/	2%	-1%	/	/	/
CN1CCc2c(sc3c2C(=O)NC(c2cccs2)N3)C1 (stereo not drawn)	?	45µM*[fluorescent]	?	31%	20%	28µM*
Cc1ccc(NC(=O)C(=O)NCCc2csc3nc(-c4ccccc4C)nn23)cc1Cl	/	-16%	0%	/	/	/
O=C(NNC(=O)c1cc2cc3ccccc3nc2s1)c1ccc(F)cc1	2	/	/	51%	30%	3.2µM*
